Screening results: PubChem BioAssay, National Center for Advancing Translational Sciences (NCATS)
Gal4-VP16 FLuc: VP16 counterscreen qHTS for inhibitors of ROR gamma transcriptional activity. Drosophila S2 Gal4-VP16 UAS-luciferase, luminescence, 20 h. Potency, µM (top dose mostly 53.6 µM), for the others: top-dose activity, negative = inhibition, usual class: inhibitors. 3.5% of 310,000 active. AID 2546, 2010;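 further: Gal4-VP16 expression switched on by copper sulfate through the metallothionein promoter; potency means the concentration at half of the fitted maximal effect; nearly all actives have a fitted effect of over 50% in size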
IL-1B inflam inh: qHTS for Inhibitors of Inflammasome Signaling: IL-1-beta AlphaLISA Primary Screen; activity change, % at 57.5 µM; THP-1 LPS/ATP IL-1B secretion, AlphaLISA, 16 h; stronger effect = lower value; 4.7% of 360,000 active; AID 743279, 2014; in the data active means activity change below about -50%; inconclusive means mostly about -30% to -49%
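Secreted IL-1B measured by AlphaLISA bead assay after 16 h compound exposure of THP-1 cells; compounds (final up to 57.5 uM) added 1 h before LPS (250 ng/mL) and ATP (1.25 mM) stimulation; lower signal means less secretion.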
LDHA block: qHTS assay for inhibitors of human lactate dehydrogenase | L-lactate dehydrogenase A chain (Homo sapiens), P00338 | purified LDHA, NADH/diaphorase-resazurin fluorescence; stronger effect = lower value | activity change, % (values are at about 110 or 230 µM) | 0.15% of 480,000 active; in the data active means activity change below about -30%; inconclusive means mostly about -25% to -30%;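 further: plate controls were DMSO wells for no effect and wells without enzyme for full effect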
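Human LDH5 at 2 nM final in Tris HCl pH 7.4 with 0.06 mM NADH and 0.2 mM pyruvate, reacted 5 minutes at room temperature. Remaining NADH coupled via diaphorase/resazurin; resorufin fluorescence read at 0 and 20 minutes, normalized to enzyme-free and DMSO wells.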
TDP1 cell CPT: qHTS for Inhibitors of human tyrosyl-DNA phosphodiesterase 1 (TDP1): qHTS in cells in presence of CPT | 12% of 420,000 active | Potency, µM (highest dose often 46.2 µM), for inactives: at the top dose activity change, negative = growth inhibition, actives largely listed as inhibitors | chicken DT40 Tdp1-/-;hTDP1 cells + 20 nM CPT, ATP luminescence, 48 h; further: potency means the concentration at half of the fitted maximal effect; nearly all actives have a fitted effect of over 55% in size
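Chicken DT40 Tdp1-/- cells stably complemented with human TDP1 were seeded at 400 cells/well in medium containing 20 nM camptothecin, exposed to pin-transferred compounds, and grown at 37 °C for at least 48 hr. Viability was read as ATP luminescence.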
RORgamma inh: qHTS for inhibitors of ROR gamma transcriptional activity | Nuclear receptor ROR-gamma (Mus musculus), P51450 | Drosophila S2 Gal4-RORgamma UAS-luciferase reporter, 20 h | Potency, µM (series often up to 53.6 µM), inactives show at the top dose activity change, negative = inhibition, usual class: inhibitors | 5.4% of 310,000 active | AID 2551, 2010; further: potency means the concentration at half of the fitted maximal effect; nearly all actives have a fitted effect of over 60% in size
Target sequence (P51450 whole entry, looked up, the tested form may be a part): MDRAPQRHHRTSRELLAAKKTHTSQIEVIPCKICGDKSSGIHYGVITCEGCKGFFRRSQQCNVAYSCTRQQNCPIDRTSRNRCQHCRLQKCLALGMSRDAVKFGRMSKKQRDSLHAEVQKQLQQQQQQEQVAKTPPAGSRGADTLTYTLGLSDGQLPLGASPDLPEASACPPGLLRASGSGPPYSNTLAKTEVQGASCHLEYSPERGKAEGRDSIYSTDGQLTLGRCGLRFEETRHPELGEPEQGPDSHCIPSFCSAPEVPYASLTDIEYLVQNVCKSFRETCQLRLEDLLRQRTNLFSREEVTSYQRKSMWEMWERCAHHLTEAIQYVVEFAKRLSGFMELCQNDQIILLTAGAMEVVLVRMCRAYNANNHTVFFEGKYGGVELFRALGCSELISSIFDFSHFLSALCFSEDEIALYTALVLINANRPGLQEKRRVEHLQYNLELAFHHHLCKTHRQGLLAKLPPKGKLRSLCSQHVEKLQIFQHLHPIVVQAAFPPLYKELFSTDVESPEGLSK
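Luminescence from a UAS-regulated Photinus luciferase reporter in stably transfected Drosophila Schneider cells is measured; decreased signal marks ROR gamma inhibition. Fusion expression is induced by 700 uM copper sulfate for 20 hr.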
TDP1 cell noCPT: qHTS for Inhibitors of human tyrosyl-DNA phosphodiesterase 1 (TDP1): qHTS in cells in absence of CPT. Potency, µM (top dose mostly 46.2 µM), for inactives: top-dose activity change, negative = growth inhibition, most hits filed as inhibitors. DT40 Tdp1-/- hTDP1 cells, no CPT, ATP luminescence, 48 h. AID 686978, 2013. 15% of 420,000 active; further: potency means the concentration at half of the fitted maximal effect; nearly all actives have a fitted effect of over 55% in size
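No-CPT arm: Tdp1-/-;hTDP1 DT40 cells (400/well) plus compounds, incubated ≥48 hr at 37 °C. Readout CellTiter-Glo luminescence.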
Starred values were filed as active, the others as inactive; ? = inconclusive; . = no result shown; [ ] = another dose, or the depositor's remark. Compounds with a hit are over-represented: about 18% of the library has one in this group of screens. Unless noted, the call rests on the fitted dose curve; in most records, active means well fitted curve in the direction sought with a large enough effect; inconclusive means small, poorly fitted or top-dose-only effect, or another doubt; inactive means no such curve, though single readings can be large; an effect the other way counts as inactive or inconclusive. Unless noted, on the % scale 0 is the no-effect control and ±100 the full control effect.

SMILES | Gal4-VP16 FLuc | IL-1B inflam inh | LDHA block | TDP1 cell CPT | RORgamma inh | TDP1 cell noCPT
CCn1cc(Cl)c(C(=O)N2N=C3/C(=C/c4cccs4)CCCC3C2c2cccs2)n1 (stereo unspecified) | -16% | ? | -6 | 18µM* | ? | ?
Cc1ccnc(Nc2nc(-c3ccc(F)c(C)c3)cs2)c1 | . | . | -7 | . | . | .
CC(=O)c1ccc(NC(=O)C(C)OC(=O)c2nc(-c3ccccc3)oc2C)cc1 (stereo unspecified) | . | . | 5 | . | . | .
CCCCCCCN(C(=O)CCl)c1ccccc1C | ? | -106* | 0 | 18µM* | ? | 15µM*
O=C(NC(=S)NCCC1=CCCCC1)c1ccco1 | ? | -11 | -9 | ? | 4.5µM* | ?
Cn1ccc2c(N3CCCCC3)cc3c(c21)C1CCC3C1 (stereo unspecified) | . | 3 | 11 | ? | . | ?
CN(C)c1nc(SCc2ccccc2Cl)nc2c1CCCC2 | 7%[0.365 µM] | 44 | 2 | -28% | 7.9µM* | -24%
O=C(Nc1ccc(F)cc1)Nc1cc(OCC(F)(F)F)cc(OCC(F)(F)F)c1 | 6.3µM* | -61* | -2 | 2.6µM* | ? | 4.6µM*
COC(=O)c1cc(-c2ccc(Cl)s2)nc2ccccc12 | . | . | -8 | . | . | .
COc1cccc(NC(=O)CSc2nnc(C3CCCCC3)n2-n2cccc2)c1 | . | . | 4 | . | . | .
O=C(NCCc1ccccc1)c1ccc2c(c1)N(Cc1c(F)cccc1Cl)C(=O)CS2 | . | . | -1 | 15µM* | . | 9.2µM*
CCCCCCSc1ccc(-c2nc3ccc(C)cn3c2NCCCC)cc1OC | . | -24 | -3 | 12µM* | . | 9.2µM*
COc1ccc(C(=O)N2CCCC(c3nc(-c4ccc(OC)c(OC)c4)no3)C2)c(OC)c1 (stereo unspecified) | 2% | 0 | 0 | ? | 35% | ?
COc1ccccc1N1CCN(C(=O)c2c(-c3c(F)cccc3Cl)noc2C)CC1 | . | 45 | 1 | 23µM* | . | 13µM*
COc1ccccc1N1C(=N)S/C(=C\c2ccc(-c3ccccc3C(=O)O)o2)C1=O | 17% | 16 | -1 | -2% | 15% | -14%
CN1CCN(c2ncnc3c2cnn3-c2cccc(Cl)c2)CC1 | . | . | -1 | 16µM* | . | 16µM*
O=C(CSCCO)Nc1ccc(C2CCCCC2)cc1 | 5.6µM* | 5 | 2 | -1% | 0% | -15%
CCOC(=O)c1c(NC(=O)c2nc3nc(C)cc(C(F)F)n3n2)sc2c1CCC(CC)C2 (stereo unspecified) | . | . | -20 | . | . | .
COc1ccccc1NC(=O)CC1CCCC1 | 3% | -9 | -3 | 1% | 12% | -2%
O=C(O)CN1C(=O)S/C(=C/c2cccc(F)c2)C1=O | . | . | -3 | . | . | .
CC(Cc1ccco1)NC(=O)CCC1CCCO1 (stereo unspecified) | . | . | 2 | . | . | .
CC(NC(=O)c1ccc(Nc2nc3ccccc3n3nnnc23)cc1)c1ccccc1 (stereo unspecified) | . | . | -4 | 13µM* | . | 7.3µM*
CC1CC(OC(=O)C(O)c2ccccc2)CC(C)(C)C1 (stereo unspecified) | -25% | . | . | ? | 13% | 7.5µM*
